# Measurements reported in PMC13494018.
# Values without a mark were called inactive. How the calls were made is not given here.
# Target: PDL1, Q9NZQ7
# Sequence (Q9NZQ7 whole entry): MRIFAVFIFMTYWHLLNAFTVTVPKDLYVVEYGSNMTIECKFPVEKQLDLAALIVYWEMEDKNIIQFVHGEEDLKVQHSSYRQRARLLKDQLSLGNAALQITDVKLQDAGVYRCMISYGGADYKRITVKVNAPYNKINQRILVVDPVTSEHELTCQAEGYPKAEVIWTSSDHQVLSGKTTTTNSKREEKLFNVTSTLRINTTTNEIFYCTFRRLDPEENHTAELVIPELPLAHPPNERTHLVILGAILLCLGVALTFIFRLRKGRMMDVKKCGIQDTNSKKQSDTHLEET
row,Binder,binding in a display sort
1,d8r1_design_ppi_994_dldesign_0_cycle1_af2pred (protein) GKVEELEKKFREELQAAADLIAELRKADPELGKLAAKALAYALANPELGRKLAEEVAAKSPLGAKAAAEILALIETREELLKAEKEA,not found
2,d8r1_design_ppi_1038_dldesign_0_cycle1_af2pred (protein) SDKRLAKNTAEAILRRTKELAKKAAAATAEEAKALAAIAEKGAKSAEAVAKKSGDEETKKLAKEAKEAAKKAKE,not found
3,d8r1_design_ppi_1102_dldesign_0_cycle1_af2pred (protein) DAVREAGVAAAQAIKVALDEGDKELANAVSEAARAAVADPALAPLVKEGAELIIDPEKREQGRELVEKAVAAYKAAQ,not found
4,d8r1_design_ppi_536_dldesign_0_cycle0_af2pred (protein) SKDEEIAKLLLKTAEAARKDAKKALELAKELKKLGNKNQGGAIVTLLQAAVENKGAAGKSALAGAVKLAEAKAEDLLAK,not found
5,d8r1_design_ppi_47_dldesign_0_cycle1_af2pred (protein) GQAALDAAAKRLDELTKEAEKASPNTGKAVEAIRDGSIRVATALFAAGDAARGRAALENGVAASEKLVEATKS,not found
6,d8r1_design_ppi_592_dldesign_0_cycle1_af2pred (protein) GDAEDAVRAAENALKSAENYLAKADTLEQAQKAINAAKGAREFIKYAAKLGADPATVAALEKKANAVEEAAKAKAKALA,not found
7,d8r1_design_ppi_637_dldesign_0_cycle1_af2pred (protein) MTAEAAKAEVRARLEAAGERAAEAAKERGADYEAVLAAARSMAERAAADPDPEAALARGAEALAFLEALEKYYRE,not found
8,d8r1_design_ppi_1381_dldesign_0_cycle1_af2pred (protein) AAARQELVDRALAALDAARAASPEEAVAIAPKAYGLAVMVGEDPRVQAALEAAAAANPAAAPILNEALALARATAAAQAAARAAA,not found
9,d8r1_design_ppi_118_dldesign_0_cycle0_af2pred (protein) GLVSLLRAAKNTLESAIEAEDAEKAAKYLAGAAQLLEGAAKLDPRVEPAAKLAKEAAAAAKADIEKGKAKAKEALKAVEELLKEAEEE,not found
10,d8r1_design_ppi_1136_dldesign_0_cycle0_af2pred (protein) SAAAAARARTAAANAAALAKKMLEAGVSPENARALVEAAAARLTPEAGAALRAEGEALVAEYAARREAEAA,binds (active)
11,d8r1_design_ppi_400_dldesign_0_cycle0_af2pred (protein) SAELAAIKAAAENARAGAILLAKESKAETALKFNEAAKERLLKLAAATADAKAAKAVVEEEAKKAEEEIKKIGEE,not found
12,d8r1_design_ppi_753_dldesign_0_cycle0_af2pred (protein) SAEAQAALAGARAAVAGAELLVEVAEETGSQGALRAAKRAAEAAEEAARKAAELGAEEEARELEERAREVRERAEKLE,not found
13,d8r1_design_ppi_1339_dldesign_0_cycle0_af2pred (protein) DEAWLAEIKALVSAAVAAAREGDVAALAAAQAAAAALAAAAPASVKPAAANATAGIATLLELTKERLEEKA,not found
14,d8r1_design_ppi_700_dldesign_0_cycle1_af2pred (protein) EETKKKRDEYVKKAGEALLKADPTLTAQAAAIKDAAYNAGPAALMAAMAAAYKAAVAANPANAPYAAEAVNYAAKAAIYAKEA,not found
15,d8r1_design_ppi_1493_dldesign_0_cycle1_af2pred (protein) AAESEALRQQAIDLAQKAAEIAADDENAEEVKARIDAAIAHLQAGDYAAAAADLLAAAKLASPEARGYILKALLKAMEAA,binds (active)
16,d8r1_design_ppi_323_dldesign_0_cycle1_af2pred (protein) SALEEAKRAIAEARELAAEAKARGPAAAPAAAIAANAIAGAELLVELGSYEAATAVARAGIRVARAYLAAV,not found
17,d8r1_design_ppi_540_dldesign_0_cycle1_af2pred (protein) DKKTETILAGMEAASNAAALLKKDPAAGGAYLLAKAKEVGAAVGNAADIVPAAAAAAADPATAAARLREFVSIVVSSVTS,not found
18,d8r1_design_ppi_412_dldesign_0_cycle1_af2pred (protein) AKAAQLRATSDLYALAYIAEKKVGKALADKLRAAAASGDPAAMLAAAEEAAKAIGEIGKRLYERLVAALA,not found
19,d8r1_design_ppi_1481_dldesign_0_cycle1_af2pred (protein) SSDEDYAALVEGMALASQTYAQARALIAATGAAGGAQARALAQAAAAQLRAAGAKYPSRAAQYDALADGLVRTVTAAAA,binds (active)
20,d8r1_design_ppi_882_dldesign_0_cycle1_af2pred (protein) MTPEEAAAEARRIGDGAAAAIAASTDVATAKAIYDRAVTELTALAAAFPEVAHVASAELVKVAKAYIAKGDAL,not found

row,Binder,binding in a display sort
1,d8r1_design_ppi_43_dldesign_0_cycle1_af2pred (protein) EEALKKASEALSEAARLAIKNPAYLPAFAATGAAYGKVLEAYKKSPEEAKKAAKELLALYEKEVAAAKAAL,not found
2,d8r1_design_ppi_1429_dldesign_0_cycle1_af2pred (protein) SSLKREEILRKTAEAMAEATLAKVRELAKEDPERARRALENMRALLALLGPVAAKIGEEAYARGLAIIAEIA,not found
3,d8r1_design_ppi_882_dldesign_0_cycle0_af2pred (protein) MTPEEAAAAARAIGAAAAAAIAASTDLATAGALADAAFRALVALAAAFPEVAPVASAEMAAVAKAFIAKGDAL,not found
4,d8r1_design_ppi_87_dldesign_0_cycle1_af2pred (protein) SEEEFERRIAIAAEQLAAMDAALAAIKASGDAAEKQALLAQLRAAGEEMAKALGPAGAAIAEALLAQAEAALAA,not found
5,d8r1_design_ppi_508_dldesign_0_cycle1_af2pred (protein) AGKEALAKAIAEVKELVTAAMLANQKSREEGIKTAKEQAEKAKKLAEEAKASPLAAEIVKVLQSGRDFLEKLAEMLKES,not found
6,d8r1_design_ppi_419_dldesign_0_cycle1_af2pred (protein) SALEEKAKEAIEKMEKAAEELKKAAAELKKLDPEAGAAAEAALEAHLAILELAKKFSTKVTLNVAEAMTRGLERALKEAKARIAALK,not found
7,d8r1_design_ppi_753_dldesign_0_cycle1_af2pred (protein) NAAAKAALAAAKAAVEGASLLVEVAEKEGSKGMLEAAKRVAEEAIAAAEKAAKLGATEEAAKLKAQAKEVKKRAEKLE,not found
8,d8r1_design_ppi_1136_dldesign_0_cycle1_af2pred (protein) AAEKEARDLAAADNAIALVKKMLEAGVSPENALATAEAAAALLSPAARARLLAAARAIVAAHEAAKAAAAA,not found
9,d8r1_design_ppi_1265_dldesign_0_cycle0_af2pred (protein) SETEEGAKALIRAAANAAKYLAKKYGELAKKLAELVKKALEAGPEEAVKYLEEAAALAKEAGQKTGGTKAFAALQATLKKAAELKKK,not found
10,d8r1_design_ppi_674_dldesign_0_cycle1_af2pred (protein) SEEKINQAWIDTSKASELILAGEELSVTDPEKGAALIEKGRALAEEAAKAVPSKAEAILSTAEKTLEVAKARAAEVAA,not found
11,d8r1_design_ppi_640_dldesign_0_cycle1_af2pred (protein) SEEEEKKYEELAKAGAAASKAGAVAAKHPDNPEIKKLADEAGKALSEAFTSDVETAKKLAEKVEALAKAAEALAA,not found
12,d8r1_design_ppi_416_dldesign_0_cycle0_af2pred (protein) SEEAARILAETLGTISAQTAAAKAAAAAGDVEAARAAAAAARAAAEEGAKRLEELGNKSGAEALRSIGAATAAHIKALAAKAAA,binds (active)
13,d8r1_design_ppi_482_dldesign_0_cycle1_af2pred (protein) SESEEWIKEITDAANQAVALAKAGKTAEAYALLDATAAKAAAKSPSRGALAKGVADAMRVYIDKYAAKKA,binds (active)
14,d8r1_design_ppi_266_dldesign_0_cycle0_af2pred (protein) SKVEEAKERFEKVVEEAEKKVKEALAKAKTAEEALKASIEAIKEAASEIAKIYSEVGEEVADLAVEALARLSALTAEAKAAAAKKAAA,not found
15,d8r1_design_ppi_345_dldesign_0_cycle1_af2pred (protein) ATAEATATKIKTGIEKMLKLSKELGKGALINAAAAAKASAKVMDKLLADPSITPAARAALTAARDEAEKAAKEAEAEAKKL,not found
16,d8r1_design_ppi_897_dldesign_0_cycle1_af2pred (protein) NPEAKDAALVKIGEGASYVAAASGDTAVARTVFTTSYTGVQEGNLEAAAAAAVATVAAAVDAATAARVAALAAAAVAAYKA,not found
17,d8r1_design_ppi_1124_dldesign_0_cycle1_af2pred (protein) STATAAANAAAFSSKGAAVVGDKFAPSVESVLERVVELDPAAGLAAAEAVAAAAAAHPAVRAVAEAVAARARAAL,not found
18,d8r1_design_ppi_996_dldesign_0_cycle1_af2pred (protein) SASDIKAAQKAAAAVLRVAAERFPEVAAVAEPAAETAYNGDAETAIKAILEAAEAIRAAAARLPGGAELRAYADALENIAALLKRLAA,not found
19,d8r1_design_ppi_700_dldesign_0_cycle0_af2pred (protein) SENKAKMEEHLAKAKEALLKGDPAAAPLAEAMAKAAKEEGPAALMAAAAAAYAAVVAADPSAAPLASQALAHAAKAAIYLGDS,not found
